Assay [1] can be described thus: optical density shifts of acrAB sulA E. coli – strain DRC41, OD650, 48 h, E. coli filamentation inducer project, primary screen (AID 1152).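 Further: E. coli MC1000 strain DRC41 lacking acrAB efflux pump and sulA.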 The following applies: higher = more signal, called active from +8 up or from −8 down.
Assay [2] can be described thus: probe aLefty1 binding on compound microarray – biochemical, small-molecule microarray, 635/667 nm fluorescence, primary screen (AID 1153).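 Further: score merges spot fluorescence with signal-to-noise ratio from the scanned slide images.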 The following applies: higher = more signal.
The nature of assay [3]: plasmodial surface anion channel blockers, osmotic lysis – cell-based, P. falciparum Indochina, OD700, 1 h, primary screen (AID 1154). The settings on record: P. falciparum Indochina infected RBC osmotic lysis, higher = more signal, called active from +8 up or from −8 down.
Assay [4] is described as follows: plasmodial surface anion channel blockers, osmotic lysis – cell-based, P. falciparum Indochina, OD700, 2 h, primary screen (AID 1155).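 Further: lysis reports solute entry through the parasite surface anion channel PSAC.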 The following applies: P. falciparum Indochina infected erythrocytes, higher = more signal, called active from +8 up or from −8 down.
Assay [5] can be described thus: changes in parasitized red cell lysis, either direction – P. falciparum Indochina, OD700, 3 h, PSAC antagonist project, primary screen (AID 1156). The settings on record: P. falciparum-infected erythrocytes, osmotic lysis, higher = more signal, called active from +8 up or from −8 down.
A short description of assay [6]: plasmodial surface anion channel blockers, osmotic lysis – cell-based, P. falciparum Indochina, OD700, 18 h, primary screen (AID 1157). The following applies: P. falciparum Indochina infected erythrocytes, osmotic lysis OD700, 18 h; higher = more signal, called active from +8 up or from −8 down.
Assay [7] can be described thus: S6 kinase pathway phospho-S6 level changes – cell-based, A549, cytoblot, luminescence, serum-stimulated, primary screen (AID 1158).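 Further: serum-stimulated A549 lung adenocarcinoma cells; signal is phosphorylated S6 detected by cytoblot immunostaining with HRP secondary.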 The settings on record: 5 h, higher = more signal.
Assay [8] addresses NADPH oxidase 2 (Homo sapiens) (UniProt P04839). The assay is described as follows: compounds shifting NOX2 Amplex Red fluorescence – cell-based, HEK293-NOX2, PMA-stimulated, NOX inhibitor project, primary screen (AID 1159). Further: test concentration not given here. The following applies: 45 min, higher = more signal, called active from +8 up or from −8 down.
The target in assay [9] is NADPH oxidase 4 (Homo sapiens) (UniProt Q9NPH5). The assay is described as follows: compounds shifting NOX4 Amplex Red fluorescence – cell-based, HEK293-NOX4, tetracycline-induced, NOX inhibitor project, primary screen (AID 1160). The settings on record: HEK293-NOX4, Amplex Red H2O2 fluorescence, 45 min; higher = more signal, called active from +8 up or from −8 down.
Sequence of NADPH oxidase 4 (Homo sapiens) (Q9NPH5 whole entry, looked up): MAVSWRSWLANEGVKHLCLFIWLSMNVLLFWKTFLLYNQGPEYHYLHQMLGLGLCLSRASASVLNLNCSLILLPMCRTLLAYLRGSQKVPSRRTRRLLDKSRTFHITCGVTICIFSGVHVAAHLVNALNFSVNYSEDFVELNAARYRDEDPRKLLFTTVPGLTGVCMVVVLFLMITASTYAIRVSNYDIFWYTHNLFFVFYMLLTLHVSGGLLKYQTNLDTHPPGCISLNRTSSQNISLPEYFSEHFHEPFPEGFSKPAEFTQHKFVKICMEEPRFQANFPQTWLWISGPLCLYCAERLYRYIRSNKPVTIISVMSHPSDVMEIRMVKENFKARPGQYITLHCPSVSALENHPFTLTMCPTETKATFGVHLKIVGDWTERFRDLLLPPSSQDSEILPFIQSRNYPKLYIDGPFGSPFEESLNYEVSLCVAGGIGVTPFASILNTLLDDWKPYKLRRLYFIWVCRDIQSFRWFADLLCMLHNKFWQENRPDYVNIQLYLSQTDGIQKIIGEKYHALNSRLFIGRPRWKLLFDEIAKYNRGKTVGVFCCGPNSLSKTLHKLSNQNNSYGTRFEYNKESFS
Assay [10] concerns the target NADPH oxidase 5 (Homo sapiens) (UniProt Q96PH1). The assay is described as follows: compounds shifting NOX5 Amplex Red fluorescence – cell-based, HEK293-NOX5, NOX inhibitor project, primary screen (AID 1161). The settings on record: HEK293-NOX5, ionomycin, 45 min, higher = more signal.
Assay [11] can be described thus: compound effects on lung adenocarcinoma cell viability – A549, calcein-AM fluorescence, 48 h, basal, profiling panel (AID 1162). Further: test concentration not given here. The following applies: higher = more signal.
Assay [12] can be described thus: compound effects on differentiated 3T3-L1 adipocyte viability – cell-based, 3T3-L1 adipocytes, calcein-AM fluorescence, 48 h, basal, profiling panel (AID 1163). Further: test concentration not given here. The settings on record: 3T3-L1 adipocytes viability, higher = more signal.
Assay [13] in a line: compound effects on hepatocellular carcinoma cell viability – HepG2, calcein-AM fluorescence, 48 h, basal, profiling panel (AID 1164). Further: test concentration not given here. The following applies: higher = more signal.
Assay [14] is described as follows: compound effects on multiple myeloma cell viability – MM1S, calcein-AM fluorescence, 48 h, basal, profiling panel (AID 1165).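 Further: viability of MM1S multiple myeloma cells under basal unstimulated conditions; test concentration not given here.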 The following applies: higher = more signal.
A short description of assay [15]: calcein-AM signal in unstimulated myeloma cells – cell-based, calcein-AM fluorescence, 48 h, PK04 Diversity Set, profiling panel (AID 1166).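 Further: cells grown under basal conditions without added stimulus; test concentration not given here.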 The settings on record: RPMI8226 myeloma viability, higher = more signal.
Assay [16] is described as follows: JC-1 mitochondrial signal, unstimulated HepG2 cells – cell-based, JC-1 fluorescence, 24 h, 100 nL compound, profiling panel (AID 1167). Further: test concentration not given here. The settings on record: HepG2 mitochondrial potential, higher = more signal.
A short description of assay [17]: JC-1 mitochondrial signal, unstimulated adipocytes – cell-based, JC-1 fluorescence, 3T3-L1 adipocytes, 24 h, 100 nL compound, profiling panel (AID 1168). Further: test concentration not given here. The settings on record: JC-1 mitochondrial fluorescence, higher = more signal, called active from +8 up or from −8 down.
Assay [18] in a line: JC-1 mitochondrial signal, unstimulated myeloma cells – cell-based, JC-1 fluorescence, RPMI8226, 24 h, 100 nL compound, profiling panel (AID 1169). Further: test concentration not given here. The settings on record: JC-1 mitochondrial potential fluorescence, higher = more signal.
The nature of assay [19]: JC-1 mitochondrial signal, unstimulated MM1S myeloma – cell-based, JC-1 fluorescence, 24 h, 100 nL compound, profiling panel (AID 1170). Further: test concentration not given here. The following applies: MM1S mitochondrial potential, higher = more signal.
A short description of assay [20]: resazurin metabolic signal in A549 cells – cell-based, resazurin fluorescence, 24 h, PK04 Diversity Set, profiling panel (AID 1171). Further: test concentration not given here. The settings on record: A549 viability, higher = more signal, called active from +8 up or from −8 down.

Among the data in PubChem BioAssay are z-score and composite z-score values, retold here.

The source made the active and inactive calls.

Sequence of NADPH oxidase 2 (Homo sapiens) (P04839 whole entry, looked up): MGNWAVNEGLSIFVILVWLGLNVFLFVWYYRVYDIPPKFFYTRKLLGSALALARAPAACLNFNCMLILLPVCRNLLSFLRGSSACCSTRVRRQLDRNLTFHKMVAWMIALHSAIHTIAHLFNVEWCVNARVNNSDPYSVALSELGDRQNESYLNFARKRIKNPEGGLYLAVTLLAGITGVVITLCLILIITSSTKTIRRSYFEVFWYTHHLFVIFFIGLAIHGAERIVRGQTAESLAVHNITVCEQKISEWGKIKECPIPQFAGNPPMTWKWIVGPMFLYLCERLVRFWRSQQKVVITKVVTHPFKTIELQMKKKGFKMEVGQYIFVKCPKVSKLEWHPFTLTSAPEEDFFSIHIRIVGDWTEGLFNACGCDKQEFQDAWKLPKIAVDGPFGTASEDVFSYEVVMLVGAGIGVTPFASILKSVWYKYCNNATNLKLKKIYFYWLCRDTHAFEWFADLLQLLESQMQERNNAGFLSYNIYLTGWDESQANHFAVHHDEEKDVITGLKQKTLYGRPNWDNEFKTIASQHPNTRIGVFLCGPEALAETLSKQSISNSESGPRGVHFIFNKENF
Sequence of NADPH oxidase 5 (Homo sapiens) (Q96PH1 whole entry, looked up): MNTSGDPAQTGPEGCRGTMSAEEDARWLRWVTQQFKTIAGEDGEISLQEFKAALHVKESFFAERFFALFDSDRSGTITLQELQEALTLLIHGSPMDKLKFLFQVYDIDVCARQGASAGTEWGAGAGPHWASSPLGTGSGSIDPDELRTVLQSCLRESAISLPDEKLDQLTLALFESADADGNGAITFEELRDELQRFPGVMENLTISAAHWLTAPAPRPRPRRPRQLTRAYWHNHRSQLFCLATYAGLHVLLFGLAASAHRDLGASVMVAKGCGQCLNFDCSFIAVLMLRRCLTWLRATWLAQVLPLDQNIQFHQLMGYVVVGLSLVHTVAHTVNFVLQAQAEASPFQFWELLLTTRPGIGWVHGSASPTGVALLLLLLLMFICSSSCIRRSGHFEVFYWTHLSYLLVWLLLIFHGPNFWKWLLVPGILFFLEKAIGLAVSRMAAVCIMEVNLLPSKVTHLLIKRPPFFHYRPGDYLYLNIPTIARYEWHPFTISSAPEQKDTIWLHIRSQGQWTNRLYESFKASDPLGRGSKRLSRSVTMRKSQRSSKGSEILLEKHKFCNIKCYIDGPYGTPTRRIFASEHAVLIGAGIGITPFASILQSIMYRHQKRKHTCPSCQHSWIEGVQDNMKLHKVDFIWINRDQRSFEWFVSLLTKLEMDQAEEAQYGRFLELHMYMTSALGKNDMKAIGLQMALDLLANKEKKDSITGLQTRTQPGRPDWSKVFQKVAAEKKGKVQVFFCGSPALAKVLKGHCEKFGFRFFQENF

In the case of `CCOC(=O)[C@H](CC(C)C)NC(=O)CCC1CC(OC(=O)NCc2ccc3c(c2)OCO3)CC2(CCCC(COC(=O)NCC3CCCCC3)O2)O1` (stereo not given in full), the z-score in assay [1] is 0.192 (inactive); in assay [3] it was 1.35 (inactive); in assay [4], 0.0043 (inactive); in [5], -0.116 (inactive); in assay [6] it was -0.0704 (inactive); in assay [7] it was 0.542. Further, the z-score is -0.541 (inactive) in assay [8]; 0.563 (inactive) in assay [9]; 0.61 in [10]; 1.2 in assay [11]; -0.721 in [12]; -0.991 in assay [13]. Besides, the z-score was -1.2 in assay [14]; 0.599 in assay [15]; 0.498 in assay [16]; 0.368 (inactive) in assay [17]; -0.247 in assay [18]; -0.972 in [19]. For the same molecule, the z-score in assay [20] is 1.26 (inactive). The molecule also showed a composite z-score in assay [2] of 0.237.

Consider `CC(CCN1CCCc2nc(C)c(C)cc21)=NO[C@@H](C)c1cc(-c2c(C)cc(C)cc2C)no1`, for which the z-score in assay [1] is 1.22 (inactive); in assay [3] it was 3.44 (inactive); in assay [4], 0.762 (inactive); in assay [5] it was 1.35 (inactive); in assay [6] it was 0.465 (inactive); in assay [7] it was 0.124. Further, the z-score in [8] was -1 (inactive); in assay [9] it was -0.469 (inactive); in assay [10] it was 0.221; in [11], 0.91; in [12] it was -0.0581; in assay [13], 1.42. The z-score was -0.603 in assay [14]; -0.843 in assay [15]; 3.04 in assay [16]; -0.127 (inactive) in assay [17]; -0.0137 in [18]; -1.08 in [19]. The z-score in assay [20] is -0.102 (inactive). Moreover, the composite z-score in assay [2] worked out at 0.0402.

In the case of `CO[C@H]1COC(=O)[C@@H](C)COC(=O)[C@@H](OCc2ccccc2)C=C[C@@H]1C`, the z-score in assay [1] is -0.303 (inactive); in [3], -0.347 (inactive); in assay [4] it was 0.32 (inactive); in assay [5], 0.328 (inactive); in assay [6], -0.0659 (inactive); in assay [7], -0.286. Further, the z-score in assay [8] is 0.237 (inactive); in assay [9], 0.566 (inactive); in assay [10], -0.609; in assay [11], -0.162; in assay [12], -0.197; in assay [13], 0.373. Besides, the z-score in assay [14] is -0.112; in assay [15], 0.473; in assay [16], 0.485; in [17], 0.531 (inactive); in assay [18], 0.458; in [19], 0.0911. The z-score in assay [20] is 0.39 (inactive). In assay [2], this molecule had a composite z-score of -0.235.

In the case of `COc1ccc(C#C[C@@H]2C=C[C@H](OC(C)=O)[C@@H](COC(C)=O)O2)cc1`, the z-score is 0.381 (inactive) in assay [1]; 1.96 (inactive) in [3]; 0.141 (inactive) in assay [4]; -0.544 (inactive) in assay [5]; -0.0979 (inactive) in assay [6]; -0.394 in [7]. The z-score in [8] was 1.38 (inactive); in [9], 0.59 (inactive); in [10], 0.89; in assay [11], -0.142; in assay [12], 0.49; in [13], 0.419. The z-score in [14] was -3.54; in [15], -2.65; in assay [16] it was -1.52; in assay [17], -0.197 (inactive); in assay [18], -0.437; in assay [19], -2.68. Besides, the z-score in assay [20] was -0.0296 (inactive). The composite z-score in assay [2] was -0.193.
